Assay results published in PubChem BioAssay (NCATS).
Inconclusive results are not listed. Calls of active or inactive are those of the source. Unless noted, calls follow the shape of the dose curve; as a rule, active = well fitted curve in the direction sought with a large enough effect; inconclusive = small, poorly fitted or top-dose-only effect, or another doubt; inactive = no such curve, though single readings can be large; an effect the other way counts as inactive or inconclusive.

Legend:
[1] = Stat Signaling Pathway (AID 446; active = well fitted curve in either direction with a large enough effect, not every such curve was filed as active;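 also: ME-180 cervical cancer cells given 40 pM IL-6 alongside compound; SIE-controlled beta-lactamase reporter measured as 460/530 nm FRET emission ratio; % is scaled to controls: 0 for no effect and ±100 for the full control effect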)
Outline: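 IL-6/STAT signaling read in ME-180 cells via an SIE beta-lactamase reporter. Stimulus was 40 pM IL-6 (its AC50) for 5 hrs, so both activation and inhibition register.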

[2] = molecular target: Mitogen-activated protein kinase 10 (Mus musculus) (UniProt Q61831); assay: JNK3 AlphaScreen Assay (AID 530; active = well fitted curve in either direction with a large enough effect, not every such curve was filed as active;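 also: kinase came from lysate of stimulated human HepG2 cells; signal reports phosphorylation of biotinylated GST-cJun 1-79 at Ser73 with 10 µM ATP; % is scaled to controls: 0 for no effect and ±100 for the full control effect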)
Outline: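 Compound titrations were preincubated 15 minutes at room temperature with substrate, antibody and pre-activated JNK3-containing HepG2 lysate. Reactions were started with 10 uM ATP and stopped with EDTA-containing bead buffer for AlphaScreen detection.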

[3] = molecular target: 3',5'-cyclic-AMP phosphodiesterase 4B (Homo sapiens) (UniProt Q07343); assay: qHTS Assay for Inhibitors of PDE-IV (AID 607; active = well fitted activation curve with a large enough effect in the main read-out, with a control signal flat, not every such curve was filed as active; also: % of control where 0% means no effect)
Outline: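 Live HEK293 cells with a modified cyclic nucleotide-gated (CNG) channel report intracellular cAMP via membrane-potential dye fluorescence (ex 535/em 590 nm). Endogenous PDE-IV was targeted. Compounds were tested at up to 22.9 uM final; RO 20-1724 100 uM served as control.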

[4] = qHTS Assay for Lipid Storage Modulators (AID 1519; calls by dose curve; also: potency is read from the fitted curve at half-maximal effect; as to activity change, negative = inhibition: % is scaled to controls: 0 for no effect and ±100 for the full control effect); details: Drosophila S3 cells, BODIPY lipid droplet/cell ratio, laser cytometry, cells loaded with oleic acid
Outline: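 Cells seeded at 5,000 per well were treated with compounds over a concentration series and loaded with oleic acid (400 uM, as added). Lipid droplet fluorescence (488 nm excitation, 500-530 nm channel) was read by laser-scanning cytometry and normalized to 20 uM Triacsin C.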

[5] = molecular target: ATP-dependent 6-phosphofructokinase (Trypanosoma brucei brucei) (UniProt O15648); assay: qHTS Assay to Find Inhibitors of T. brucei phosphofructokinase: hit validation (AID 492961);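 also: luminescence reports ADP formed as PFK phosphorylates fructose-6-phosphate with ATP; % is scaled to controls: 0 for no effect and ±100 for the full control effect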
Outline: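 Measures ADP output of PFK (1.25 nM) at 0.1 mM ATP, 0.5 mM F6P, pH 8.0 TEA buffer with 5 mM MgCl2. No-enzyme wells define full inhibition; uninhibited enzyme wells define zero.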

[6] = molecular target: Ubiquitin carboxyl-terminal hydrolase 1 (Homo sapiens) (UniProt O94782); assay: Inhibitors of USP1/UAF1: Pilot qHTS (AID 504865); also: nearly all actives have a fitted effect of over 35% in size; also: potency is read from the fitted curve at half-maximal effect
Outline: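 Kinetic fluorescence assay: 1nM USP1/UAF1, 15 min compound preincubation, then 150nM Ub-Rho; 480/540 nm.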

[7] = molecular target: Luciferin 4-monooxygenase (Photinus pyralis) (UniProt P08659); assay: Biochemical firefly luciferase enzyme assay for NPC (AID 624030);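 also: purified P. pyralis luciferase at 10 nM with luciferin and ATP substrate; 0% = DMSO and -100% = full luciferase inhibition by PTC124 control; nearly all actives have a fitted effect of over 70% in size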
Outline: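 Direct inhibition of firefly luciferase enzyme (10 nM final, 50 mM Tris Acetate) assessed by luminescence within 5 minutes. Percent activity scaled between DMSO and PTC124 positive control, with concentration-effect curves classified by fit quality and response.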

[8] = qHTS profiling for inhibitors of Plasmodium falciparum proliferation (AID 504749); also: potency is read from the fitted curve at half-maximal effect;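 as to activity, negative = inhibition: 0% = DMSO vehicle and full inhibition = artemisinin control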; as to all read-outs here: nearly all actives have a fitted effect of over 60% in size; details: P. falciparum in erythrocytes, SYBR Green DNA, 72 h; for activity, negative = inhibition: at 12.8 µM (top of the series)
Outline: (§1)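 Infected RBCs, 0.3% parasitemia/2.5% Hct final; cpd 72 h, 37 C, 5% CO2; lysis buffer with saponin/triton/SYBR Green I, o/n RT dark; FI 485/535; norm. to artemisinin (0.29 uM) and DMSO.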

3D7 = assay: as above; details: P. falciparum in erythrocytes, SYBR Green DNA, 72 h; series mostly up to 12.8 µM
Outline: as §1

C2A = assay: as above; details: P. falciparum in erythrocytes, SYBR Green DNA, 72 h; series mostly up to 12.8 µM
Outline: as §1

CP217 = assay: as above; details: P. falciparum in erythrocytes, SYBR Green DNA, 72 h; series mostly up to 12.8 µM
Outline: as §1

CP238 = assay: as above; details: P. falciparum in erythrocytes, SYBR Green DNA, 72 h; series mostly up to 12.8 µM
Outline: as §1

CP262 = assay: as above; details: P. falciparum in erythrocytes, SYBR Green DNA, 72 h; series mostly up to 12.8 µM
Outline: as §1

CP269 = assay: as above; details: P. falciparum in erythrocytes, SYBR Green DNA, 72 h; series mostly up to 12.8 µM
Outline: as §1

CP305 = assay: as above; details: P. falciparum in erythrocytes, SYBR Green DNA, 72 h; series mostly up to 12.8 µM
Outline: as §1

CP325 = assay: as above; details: P. falciparum in erythrocytes, SYBR Green DNA, 72 h; series mostly up to 12.8 µM
Outline: as §1

CP329 = assay: as above; details: P. falciparum in erythrocytes, SYBR Green DNA, 72 h; series mostly up to 12.8 µM
Outline: as §1

DIV30 = assay: as above; details: P. falciparum in erythrocytes, SYBR Green DNA, 72 h; series mostly up to 12.8 µM
Outline: as §1

FAB9 = assay: as above; details: P. falciparum in erythrocytes, SYBR Green DNA, 72 h; series mostly up to 12.8 µM
Outline: as §1

PC49 = assay: as above; details: P. falciparum in erythrocytes, SYBR Green DNA, 72 h; series mostly up to 12.8 µM
Outline: as §1

[9] = measured here: cell count channel max response
[10] = measured here: lipid channel max response

Sequence of Ubiquitin carboxyl-terminal hydrolase 1 (Homo sapiens) (O94782 whole entry, looked up): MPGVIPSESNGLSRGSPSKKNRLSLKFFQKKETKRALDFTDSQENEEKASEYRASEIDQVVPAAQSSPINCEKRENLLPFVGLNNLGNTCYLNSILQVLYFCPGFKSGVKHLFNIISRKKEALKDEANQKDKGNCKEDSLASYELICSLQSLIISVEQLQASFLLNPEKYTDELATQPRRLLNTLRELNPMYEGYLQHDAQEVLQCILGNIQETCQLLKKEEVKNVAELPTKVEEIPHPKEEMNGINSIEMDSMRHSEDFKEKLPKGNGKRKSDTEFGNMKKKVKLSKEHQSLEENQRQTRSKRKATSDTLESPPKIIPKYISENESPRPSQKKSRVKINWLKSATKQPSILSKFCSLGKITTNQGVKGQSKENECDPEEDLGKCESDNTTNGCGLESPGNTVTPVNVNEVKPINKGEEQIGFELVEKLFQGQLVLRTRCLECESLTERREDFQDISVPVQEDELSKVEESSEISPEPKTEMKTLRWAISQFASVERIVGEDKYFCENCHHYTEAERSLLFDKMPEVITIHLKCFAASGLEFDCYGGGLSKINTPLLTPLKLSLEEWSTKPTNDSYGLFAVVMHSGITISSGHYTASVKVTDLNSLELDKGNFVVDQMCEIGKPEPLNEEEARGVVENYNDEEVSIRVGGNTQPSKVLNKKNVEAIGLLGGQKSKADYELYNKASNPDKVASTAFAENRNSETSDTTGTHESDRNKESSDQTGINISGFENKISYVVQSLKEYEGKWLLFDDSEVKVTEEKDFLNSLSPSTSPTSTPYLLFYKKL
Sequence of 3',5'-cyclic-AMP phosphodiesterase 4B (Homo sapiens) (Q07343 whole entry, looked up): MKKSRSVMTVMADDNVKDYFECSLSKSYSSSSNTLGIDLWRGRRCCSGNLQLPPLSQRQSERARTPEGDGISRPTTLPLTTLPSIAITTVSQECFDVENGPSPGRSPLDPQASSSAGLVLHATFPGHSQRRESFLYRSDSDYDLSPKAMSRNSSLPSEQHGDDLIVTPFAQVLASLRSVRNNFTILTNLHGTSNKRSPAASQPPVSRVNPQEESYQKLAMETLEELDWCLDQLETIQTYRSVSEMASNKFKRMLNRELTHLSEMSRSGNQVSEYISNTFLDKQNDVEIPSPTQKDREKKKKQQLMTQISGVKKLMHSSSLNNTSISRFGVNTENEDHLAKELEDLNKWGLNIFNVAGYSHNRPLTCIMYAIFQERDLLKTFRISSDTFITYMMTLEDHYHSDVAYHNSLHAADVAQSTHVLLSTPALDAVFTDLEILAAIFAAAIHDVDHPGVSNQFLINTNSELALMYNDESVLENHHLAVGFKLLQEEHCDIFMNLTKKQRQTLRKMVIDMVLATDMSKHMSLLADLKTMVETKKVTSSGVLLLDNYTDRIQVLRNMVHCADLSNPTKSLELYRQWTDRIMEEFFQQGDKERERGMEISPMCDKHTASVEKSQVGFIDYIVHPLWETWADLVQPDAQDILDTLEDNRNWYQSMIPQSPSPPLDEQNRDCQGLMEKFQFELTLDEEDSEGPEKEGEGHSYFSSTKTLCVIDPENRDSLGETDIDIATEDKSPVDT
Sequence of ATP-dependent 6-phosphofructokinase (Trypanosoma brucei brucei) (O15648 whole entry, looked up): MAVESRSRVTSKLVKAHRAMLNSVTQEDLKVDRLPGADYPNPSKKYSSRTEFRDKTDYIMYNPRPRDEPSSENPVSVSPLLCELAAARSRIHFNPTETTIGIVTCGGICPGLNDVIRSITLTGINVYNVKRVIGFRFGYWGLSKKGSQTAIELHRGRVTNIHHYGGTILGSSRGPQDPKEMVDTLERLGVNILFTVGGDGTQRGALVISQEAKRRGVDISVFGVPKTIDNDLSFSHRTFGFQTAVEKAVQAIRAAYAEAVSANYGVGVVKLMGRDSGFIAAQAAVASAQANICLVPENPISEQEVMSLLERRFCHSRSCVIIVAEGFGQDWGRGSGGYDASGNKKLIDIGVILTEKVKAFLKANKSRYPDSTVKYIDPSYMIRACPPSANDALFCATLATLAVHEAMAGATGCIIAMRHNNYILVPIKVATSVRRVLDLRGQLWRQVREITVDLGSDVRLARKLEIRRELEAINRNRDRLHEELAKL
Sequence of Luciferin 4-monooxygenase (Photinus pyralis) (P08659 whole entry, looked up): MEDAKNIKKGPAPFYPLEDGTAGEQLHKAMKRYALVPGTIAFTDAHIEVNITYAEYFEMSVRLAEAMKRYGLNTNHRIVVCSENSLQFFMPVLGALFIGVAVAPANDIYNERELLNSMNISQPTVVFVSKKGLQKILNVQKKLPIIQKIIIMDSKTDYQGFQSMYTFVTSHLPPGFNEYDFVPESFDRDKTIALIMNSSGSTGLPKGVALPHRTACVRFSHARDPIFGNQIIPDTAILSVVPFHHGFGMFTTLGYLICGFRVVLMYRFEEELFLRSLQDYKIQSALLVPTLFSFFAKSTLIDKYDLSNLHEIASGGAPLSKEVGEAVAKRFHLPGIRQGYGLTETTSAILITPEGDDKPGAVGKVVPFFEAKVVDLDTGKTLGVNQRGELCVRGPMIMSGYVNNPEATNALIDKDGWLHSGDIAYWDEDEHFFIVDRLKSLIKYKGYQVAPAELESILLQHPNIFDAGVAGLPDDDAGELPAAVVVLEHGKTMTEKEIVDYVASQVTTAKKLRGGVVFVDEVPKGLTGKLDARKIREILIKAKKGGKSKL

In the case of `COc1cc(N[C@@H](C)CCCN)c2ncccc2c1`, the outcome [1] was “inactive”, the Potency [2] was “inactive” and the outcome [3] was “inactive”. The activity change, negative = inhibition ([4]; at 25.7 µM (top of the series)) was -1.31% (inactive), the max response [4, 9] was -0.938% and the max response [4, 10] was -2.77%. The outcome [5] was “inactive”, the Potency [6] was 3980 nM (active) and the Potency [7] was “inactive”. For the same compound, the Potency ([8]; parasite line A) was 1580 nM (active), the Potency ([8]; parasite line B) was 2820 nM (active) and the Potency (3D7) was 1780 nM (active). The Potency (C2A) was 2820 nM (active), the Potency (CP217) was 1120 nM (active) and the Potency (CP238) was 2240 nM (active). The Potency (CP262) was 1280 nM (active), the Potency (CP269) was 1810 nM (active) and the Potency (CP305) was 1810 nM (active). For the same compound, the Potency (CP325) was 2030 nM (active), the Potency (CP329) was 3610 nM (active) and the Potency (DIV30) was 2030 nM (active). For the same compound, the Potency (FAB9) was 891 nM (active) and the Potency (PC49) was 2240 nM (active).

For `CC[C@H](C(=O)[C@H](C)[C@H](O)[C@H](C)CCc1ccc(C)c(O)c1C(=O)O)[C@H]1O[C@](CC)([C@@H]2CC[C@@](O)(CC)[C@H](C)O2)C[C@H]1C`, the Potency [2] was “inactive”, the outcome [3] was “inactive” and the Potency [4] was 14100 nM (active). For the same compound, the max response [4, 9] was -26.4% and the max response [4, 10] was -85.1%.

For `Cc1cc2ccc(=O)oc2cc1OC[C@@H](O)C(C)(C)O`, the Potency [2] was “inactive”, the outcome [3] was “inactive” and the activity change, negative = inhibition ([4]; at 57.5 µM (top of the series)) was 5.47% (inactive). The max response [4, 9] was 13% and the max response [4, 10] was 21.2%.

In the case of `CO[C@@H]1CC[C@@]2(C)[C@@H](CC[C@@]3(C)[C@H]2CC=C2[C@H]4CC(C)(C)[C@H](O)[C@@H](OC(C)=O)[C@]4(CO)[C@H](O)C[C@]23C)[C@@]1(C)CO` (tested in a mixture with another compound), the Potency [2] was “inactive”, the outcome [3] was “inactive” and the activity change, negative = inhibition ([4]; at 25.7 µM (top of the series)) was 0.0322% (inactive). The max response [4, 9] was 6.28%, the max response [4, 10] was 7.61% and the Potency [6] was “inactive”.

For `C[C@H](NCCC(c1ccccc1)c1ccccc1)c1ccccc1`, the outcome [1] was “inactive”, the Potency [2] was “inactive” and the activity change, negative = inhibition ([4]; at 25.7 µM (top of the series)) was -3.52% (inactive). The max response [4, 9] was -21.2%, the max response [4, 10] was -22.3% and the Potency [6] was “inactive”.

In the case of `CN1[C@H](CC(=O)c2ccccc2)CCC[C@H]1C[C@@H](O)c1ccccc1`, the Potency [2] was “inactive”, the activity change, negative = inhibition ([4]; at 57.5 µM (top of the series)) was -2.41% (inactive) and the max response [4, 9] was -11.7%. The max response [4, 10] was -13.6%.

In the case of `CC(C)(C)NC(=O)[C@@H]1CC[C@@H]2[C@@H]3CC[C@@H]4NC(=O)C=C[C@@]4(C)[C@H]3CC[C@]21C`, the outcome [1] was “inactive”, the Potency [2] was “inactive” and the outcome [3] was “inactive”. The activity change, negative = inhibition ([4]; at 25.7 µM (top of the series)) was -1.87% (inactive), the max response [4, 9] was -11.6% and the max response [4, 10] was -13.3%. The outcome [5] was “inactive”, the Potency [6] was “inactive” and the Potency [7] was “inactive”. The activity, negative = inhibition ([8]; parasite line A) was 6.77% (inactive), the activity, negative = inhibition ([8]; parasite line B) was -2.48% (inactive) and the Potency (3D7) was “inactive”. The Potency (C2A) was “inactive”, the Potency (CP217) was “inactive” and the Potency (CP238) was “inactive”. For the same compound, the Potency (CP262) was “inactive”, the Potency (CP269) was “inactive” and the Potency (CP305) was “inactive”. For the same compound, the Potency (CP325) was “inactive”, the Potency (CP329) was “inactive” and the Potency (DIV30) was “inactive”. For the same compound, the Potency (FAB9) was “inactive” and the Potency (PC49) was “inactive”.

In the case of `COC(=O)[C@@H]1[C@@H]2C[C@H]3c4[nH]c5cc(OC)ccc5c4CCN3C[C@@H]2C[C@H](OC(=O)c2cc(OC)c(OC)c(OC)c2)[C@H]1OC`, the outcome [1] was “inactive”, the Potency [2] was “inactive” and the outcome [3] was “inactive”. For the same compound, the activity change, negative = inhibition ([4]; at 25.7 µM (top of the series)) was -6.07% (inactive), the max response [4, 9] was -5.3% and the max response [4, 10] was -12.8%.

With `C[N+]1(C)CC[C@@H](OC(=O)[C@@](O)(c2ccccc2)C2CCCC2)C1` the outcome [1] was “inactive”, the Potency [2] was “inactive” and the outcome [3] was “inactive”. The activity change, negative = inhibition ([4]; at 25.7 µM (top of the series)) was -2.8% (inactive), the max response [4, 9] was -7.92% and the max response [4, 10] was -10.3%.
